From PubChem
Only some compounds are listed: those with a hit (about 1.1% of all), similar ones and a draw of the others.
RXFP1 ag: activates the human relaxin receptor RXFP1. HEK293T-RXFP1 cAMP TR-FRET, 30 min; response scale: percent of porcine relaxin response, buffer zero. Potency, µM (series often up to 57.5 µM), inactives show at the top dose activation, most hits filed as activators. actives 0.3% (n = 370,000); active means well fitted activation curve with a large enough effect; inconclusive means small, poorly fitted or top-dose-only effect; further: potency means the concentration at half of the fitted maximal effect; on the % scale 0 is the no-effect control and ±100 the full control effect; nearly all actives have a fitted effect of over 60% in size
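cAMP rise read by TR-FRET after 30 min, 37C compound exposure (up to 58 uM) in RXFP1-transfected HEK293 cells with Ro 20174 present. EC50 from Hill-equation fits, with 29 nM porcine relaxin as 100% and buffer as basal.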
TRPV1 ag: agonists of human vanilloid receptor 1 (TRPV1); Q8NER1; TRPV1-expressing cells, Fluo-8 calcium influx, agonist mode; actives 0.19% (n = 320,000); activation, % at 8.33 µM; in the data active means activation above about 80%; inconclusive means between about 30% and that limit; further: 0% is about no effect
Target sequence (Q8NER1 whole entry, looked up): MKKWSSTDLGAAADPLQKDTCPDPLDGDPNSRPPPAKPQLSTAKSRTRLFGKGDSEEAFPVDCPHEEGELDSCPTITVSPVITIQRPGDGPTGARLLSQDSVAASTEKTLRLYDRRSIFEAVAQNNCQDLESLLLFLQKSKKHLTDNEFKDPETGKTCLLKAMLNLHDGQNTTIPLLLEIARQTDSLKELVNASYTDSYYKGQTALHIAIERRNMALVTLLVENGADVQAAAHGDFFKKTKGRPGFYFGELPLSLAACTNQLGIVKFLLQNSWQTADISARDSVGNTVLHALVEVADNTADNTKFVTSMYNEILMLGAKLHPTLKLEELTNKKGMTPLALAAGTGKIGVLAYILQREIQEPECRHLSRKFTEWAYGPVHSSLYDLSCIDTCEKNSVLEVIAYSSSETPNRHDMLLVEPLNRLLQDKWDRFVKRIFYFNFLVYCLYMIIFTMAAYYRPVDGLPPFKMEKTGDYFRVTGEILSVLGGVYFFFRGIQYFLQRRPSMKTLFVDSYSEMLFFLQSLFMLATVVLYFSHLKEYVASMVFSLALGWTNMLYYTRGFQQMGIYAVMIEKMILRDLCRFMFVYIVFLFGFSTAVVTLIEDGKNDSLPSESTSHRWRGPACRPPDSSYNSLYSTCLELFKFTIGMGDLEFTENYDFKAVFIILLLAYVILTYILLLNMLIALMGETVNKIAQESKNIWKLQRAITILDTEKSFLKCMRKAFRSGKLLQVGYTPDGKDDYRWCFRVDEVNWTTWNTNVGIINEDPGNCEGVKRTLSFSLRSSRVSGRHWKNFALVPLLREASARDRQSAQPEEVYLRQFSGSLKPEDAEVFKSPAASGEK
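Cells expressing TRPV1 were dye-loaded with Fluo-8 and read kinetically: 10 s baseline, 3 min after compound (agonist portion), then 2 min after EC20 capsaicin (allosteric enhancer portion). Calcium-bound dye fluorescence at 480/520 nm.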
RXFP1 antag: RXFP1 (human) relaxin receptor antagonism; Q9HBX9; HEK293-RXFP1, relaxin-stimulated cAMP HTRF, 30 min; active compounds read low; activity change, negative = inhibition, % at 57.5 µM; actives 0.59% (n = 350,000); AID 1259400;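 active means activity change of -60% or lower, but not beyond a set lower limit; inconclusive means change between -60% and -40%, or beyond the set limit; inactive means change above -40%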; further: on the % scale 0 is the no-effect control and ±100 the full control effect
TRPV1 potentiator: enhances activation of the human vanilloid receptor TRPV1; AID 540277; TRPV1-expressing cells, Fluo-8 calcium influx, capsaicin EC20 potentiation; actives 0.02% (n = 320,000); potentiation, % at 8.33 µM; in the data active means potentiation above about 80%; inconclusive means between about 30% and that limit; further: 0% is about no effect
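TRPV1-expressing cells were cultured overnight at 35.5C and loaded with Fluo-8 calcium dye for 40 to 90 min at room temperature. After a 10 s baseline, compound was added and calcium influx was read kinetically for 3 min (ex 480/em 520 nm).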
gsp antagonist: antagonists of gsp mutant (McCune-Albright syndrome); actives 0.4% (n = 340,000); Potency, µM (doses to about 76.9 µM), for the others: at the highest dose activity change, negative = inhibition, most hits filed as inhibitors; gsp-mutant cells, cAMP HTRF, 30 min; calls by dose curve; cell line not stated here;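 further: intracellular cAMP measured with PDE inhibitor Ro 20-1724 present during compound exposure; potency means the concentration at half of the fitted maximal effect; on the % scale 0 is the no-effect control and ±100 the full control effect; nearly all actives have a fitted effect of over 65% in size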
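Measurement of cellular cAMP by homogeneous time-resolved fluorescence following a 30 min compound exposure at 37C. The PDE inhibitor […] was present throughout; the assay buffer was DPBS with 0.05% BSA and 0.005% Tween 20.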
gsp agonist: gsp mutant agonism; gsp mutant cells, cAMP HTRF, 30 min; Potency, µM (series often up to 76.9 µM), without a hit: at the top dose activation (cAMP increase), hits mostly activators; actives 0.13% (n = 340,000); active means well fitted activation curve with a large enough effect; inconclusive means small, poorly fitted or top-dose-only effect, or another doubt; inactive means no such curve, though single readings can be large or run the other way; cell line not stated here;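 further: phosphodiesterase inhibitor Ro 20-1724 added with compounds to block cAMP breakdown; potency means the concentration at half of the fitted maximal effect; nearly all actives have a fitted effect of over 60% in size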
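Cells stably selected in G418 were plated at 2000/well, grown 16-24 hr, then given compounds in DMSO with the PDE inhibitor […] (300 uM solution added) for 30 min at 37C; cAMP was read by HTRF.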
* marks the source's active call; other numbers are inactive results; ? = inconclusive; · = not tested or not shown; [ ] = dose if it differs, or a comment.

SMILES	RXFP1 ag	TRPV1 ag	RXFP1 antag	TRPV1 potentiator	gsp antagonist	gsp agonist
O=C(COc1ccc2ccccc2c1Br)Nc1cccnc1	15%	26	-15	11	17%	6.3µM*
CCn1ccc(C(=O)Nc2ccccc2Cl)n1	-1%	11	1	-15	50µM*	-30%
CC(C)=CCC/C(C)=C/CNC(=O)C[C@H]1C[C@H](C(=O)N(C(C)C)C(C)C)[C@@]2(C)c3[nH]c4cc(-c5ccco5)ccc4c3CCN2C1=O	·	·	·	·	-5%	·
COC(=O)c1cc(NC(=O)Cn2nc(-c3ccc(C)c(C)c3)ccc2=O)cc(C(=O)OC)c1	1%	·	-2	·	·	·
COc1ccc(-c2cc(C(=O)Oc3ccc(C#N)cc3)no2)cc1	0%	·	·	·	·	·
COc1ccccc1CNC(=O)CSc1ncc2c(n1)-c1ccccc1N(Cc1ccc(C)cc1)S2(=O)=O	14%	·	·	·	·	·
CCOc1ccc(N(CC)C(=O)CSc2n[nH]c(-c3ccccc3)n2)cc1	-1%	·	-9	·	·	·
Cc1nc(S/C(=C/c2ccc(-c3cc(Cl)ccc3C)o2)C(=O)O)n[nH]1	0%	2	-10	-15	28µM*	-25%
COc1ccccc1Oc1ccc2c(c1)C(=O)N(c1cccc(O)c1)C2=O	3%	3	-13	-5	?	-5%
N#Cc1c(N2CCSCC2)nsc1-c1ccccc1Cl	?	?	3	-15	-8%	16µM*
CC1CC(C)CN(S(=O)(=O)c2ccc3c(c2)oc(=O)n3CC(=O)NCCCOC(C)C)C1 (stereo not given)	0%	3	-1	25	5%	-18%
COc1ccc(CC(=O)Nc2cccc(-c3nnc(-c4ccco4)o3)c2)cc1	0%	·	-28	·	?	-5%[15.4 µM]
CC(Sc1nnc(N)s1)C(=O)Nc1ccc2c(c1)OCO2 (stereo not given)	0%	0	-9	-7	6%	-39%[15.4 µM]
CCC(CC)c1nn2c(N)c(/C=C3\C(C)=Nc4ccccc43)c(=O)nc2s1	-1%	-2	-69*	?	-15%	-10%[15.4 µM]
COc1cc(/C=N/NC(=O)CC#N)ccc1Oc1nc(Cl)ncc1F	4%	2	4	6	-13%	-1%
Cc1cccc(NC(=O)C2=C(O)c3ccccc3N(C)S2(=O)=O)c1	-2%	4	18	-11	25µM*	18%
CCOc1cc(C)c(-c2onc(C(F)(F)F)c2-c2csc(C)n2)c(O)c1	3%	30	-84*	-1	?	5%
COc1ccc(OC)c(NC(=O)c2nc(S(=O)(=O)Cc3ccc(F)cc3)ncc2Cl)c1	6%	·	-107*	·	·	·
CSC(=Nc1ccccc1)N=C(SCc1ccccc1)N(C)C	·	·	-100*	·	2%	11%
CCc1cc2cc3c(cc2nc1SCC(=O)Nc1cc(C)on1)OCO3	28µM*	-4	-1	2	21%	?
Cc1ccc(S(=O)(=O)c2nnn3c2nc(NCc2ccc4c(c2)OCO4)c2sccc23)cc1C	6%	·	-21	·	·	·
CCCSc1nnc(NC(=O)CSc2sc3c(O)cc(=O)[nH]c3c2C#N)s1	11%	-1	-26	11	0%	23%
O=C(Nc1ccc(Cl)cc1)Nc1ccc(Cl)c(C(F)(F)F)c1	·	·	-93*	·	·	·
CCCN1C(=O)S/C(=C/c2ccc(N3CCOCC3)o2)C1=O	-5%	-9	-92*	?	-11%	-43%
COc1ccc(NC(=O)/C(Cl)=C(/Cl)S(=O)Cc2ccccc2)cn1 (stereo not given)	-3%	2	-72*	12	6%	-1%
SMILES	RXFP1 ag	TRPV1 ag	RXFP1 antag	TRPV1 potentiator	gsp antagonist	gsp agonist
CN(C(=O)c1ccc(N2CCCCC2)c([N+](=O)[O-])c1)C1(C)CCS(=O)(=O)C1 (stereo not given)	1%	-2	-19	0	-22%	3%[15.4 µM]
Cc1c(C(=O)Nc2ccc(F)cc2)c2ccccn2c1CCc1ccncc1	0%	-3	-16	-3	11µM*	2%[15.4 µM]
CCOC(=O)Cc1csc(SCC(=O)c2c(N)n(CC(C)C)c(=O)n(C)c2=O)n1	2%	3	7	-11	11µM*	3%
COC(=O)c1ccc(NC(=O)Nc2ccc(F)c(Cl)c2)cc1	3%	11	-20	-3	35µM*	0%
Cc1ncc(CO)c2c1Oc1nc(-c3ccccc3)nc(SCC(=O)N3CCOCC3)c1C2	2%	0	20	1	?	?
Cc1cccc(N2CCN(C(=O)c3c4c(nc5ccccc35)C(=O)N(C3CCCCC3)C4)CC2)c1C	0%	·	-15	·	·	·
CN1CCN(CCn2c(=S)[nH]c3ccccc3c2=O)CC1	0%	-5	-5	7	6%	2%[15.4 µM]
CCc1nn(CC(=O)N2CCN(c3cccc(C)c3)C(C)C2)c(=O)c2cc3sccc3n12 (stereo not given)	11%	·	-25	·	·	·
CCOC(=O)c1cc(-c2ccc(OC)cc2)n(CCC(=O)NCCc2ccccc2)c1C	0%	·	-62*	·	·	·
O=C(Oc1ccc(N2C(=O)CCC2=O)cc1)c1ccccc1Cl	1%	2	·	12	1%	16%
O=C(c1ccc(F)cc1F)N1CCN(c2ncccn2)CC1	1%	5	-5	-6	10%	?
Cc1ccc(C)c(C(=O)NCCN(C)C)c1	1%	1	7	2	21%	-34%
O=[N+]([O-])c1ccc(Sc2cccc[n+]2[O-])c2nonc12	4%	?	?	-4	35µM*	11%[15.4 µM]
COC(=O)c1sc(N2C(=O)C(O)=C(C(=O)c3ccc(C)o3)C2c2ccc(F)cc2)nc1C (stereo not given)	8.9µM*	1	-12	13	12%	?
CCN(CC)C1=CC2=CC(=C(C#N)C#N)CCC2CC1 (stereo not given)	7%	0	-1	7	-20%	-5%[15.4 µM]
O=C(COC(=O)C12CC3CC(CC(C3)C1)C2)Nc1ccc2[nH]c(=O)[nH]c2c1	0%	92*	-18	-2	-1%	-24%
CCN1CCc2c(sc(NC(=O)Nc3ccc(Cl)c(Cl)c3)c2C(N)=O)C1	1%	82*	-17	15	-9%	4%
Cn1c(=O)c(C(=O)COc2ccc(C#N)cc2)c(N)n(Cc2ccccc2)c1=O	18µM*	1	31	2	-1%	?
CC(=O)N1CCN(c2ccc(NC(=O)c3cccc(Cl)c3Cl)cc2)CC1	1%	3	2	-58	6%	-3%
CCCS(=O)(=O)N1CCC(C(=O)N2CCOCC2)CC1	2%	0	-1	2	-4%	-2%
